Consider twelve compounds from PubChem BioAssay (EPA / NIEHS).

Inconclusive results are not listed. Activity calls are given as the source filed them. Rule for the calls, unless noted: active = hit-call score of the fitted dose curve at least 0.9, where 1 is the maximum; inconclusive = response in the unintended direction; inactive = score below 0.9.

Test [1] can be described thus: ATG_TAL_CIS: Attagene CIS-FACTORIAL HepG2 Assay for human TAL Basal Promoter (AID 2282966; active = hit-call score of the fitted dose curve at least 0.9, where 1 is the maximum; inactive = score below 0.9;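 note: background control endpoint measuring basal TAL promoter reporter mRNA not a specific factor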). The settings on record: HepG2 Attagene cis-factorial TAL promoter reporter; actives raise or lower the signal. Summed up:
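Steps: transfect HepG2 with multiple reporter transcription units; dose 24 h; isolate RNA, reverse-transcribe, PCR-amplify, label with 6-FAM, digest with HpaI; resolve by capillary electrophoresis. Bidirectional fitting against DMSO baseline.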

Test [2] in a line: ATG_TGFb_CIS: Attagene CIS-FACTORIAL HepG2 Assay for human Transforming Growth Factor (TGF) (AID 2282967; active = hit-call score of the fitted dose curve at least 0.9, where 1 is the maximum; inactive = score below 0.9). The settings on record: HepG2 Attagene CIS TGFb reporter, mRNA transcription; actives raise or lower the signal. Summed up:
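Transient MRTU transfection of HepG2 (FuGene 6). Dose 24 h. TriZol RNA, oligo(dT) RT, PCR, 6-FAM primer extension, HpaI cut, CE. Bidirectional fit, DMSO = baseline.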

The target in test [3] is X-box-binding protein 1 (Homo sapiens) (UniProt P17861). Briefly: ATG_Xbp1_CIS: Attagene CIS-FACTORIAL HepG2 Assay for human X-box Binding Protein 1 (XBP1) (AID 2282972; active = hit-call score of the fitted dose curve at least 0.9, where 1 is the maximum; inactive = score below 0.9). To be noted: HepG2 XBP1 cis-element reporter, Attagene multiplex; actives raise or lower the signal. Summed up:
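Fluorescence-labelled cDNA fragments from reporter transcripts, separated by capillary electrophoresis, give the signal. Source: HepG2 cells transfected with promoter-driven reporter units, harvested 24 h post-dose. DMSO served as reference for bidirectional curve fitting.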

For test [4], the target named is Oxysterols receptor LXR-beta (Homo sapiens) (UniProt P55055). Briefly: ATG_LXRb_TRANS: Attagene TRANS-FACTORIAL HepG2 Assay for human Liver X Receptor beta (LXRb) (AID 2282981). The settings on record: HepG2 Attagene TRANS GAL4-LXRb reporter, mRNA. Summed up: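 HepG2 cells transiently transfected with multiple reporter transcription units carrying chimeric NR-Gal4 proteins acting on GAL4-UAS reporters; compound exposure 24 h. Reporter mRNA quantified by RT-PCR, 6-FAM labelling, HpaI digestion and capillary electrophoresis; gain of signal versus DMSO.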

Test [5] can be described thus: ATG_M_06_TRANS: Attagene TRANS-FACTORIAL HepG2 Assay for M06 Transcription Factor (Internal Marker) (AID 2282983).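 Note: reporter transcript level by RT-PCR then capillary electrophoresis fluorescence.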 The settings on record: HepG2 Attagene TRANS M06 internal marker reporter. Summed up:
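Internal-marker background readout from a multiplexed TRANS reporter system in HepG2; 24 h dosing; mRNA induction quantified by RT-PCR plus capillary electrophoresis fluorescence; DMSO as negative control and baseline.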

Test [6] has as its target Transcriptional activator Myb (Homo sapiens) (UniProt P10242). The test can be described thus: ATG_Myb_CIS: Attagene CIS-FACTORIAL HepG2 Assay for human Myeloblastosis (Myb) Proto-Oncogene Transcription Factor (AID 2282986; active = hit-call score of the fitted dose curve at least 0.9, where 1 is the maximum; inactive = score below 0.9). To be noted: HepG2 Attagene CIS-FACTORIAL Myb reporter transcription; actives raise or lower the signal. Summed up:
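In this HepG2 transient-transfection format, cis-regulated reporter mRNA is quantified 24 h post-dosing by RT-PCR with capillary electrophoresis, fitted bidirectionally to DMSO baseline.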

In test [7] the target is Nuclear respiratory factor 1 (Homo sapiens) (UniProt Q16656). Briefly: ATG_NRF1_CIS: Attagene CIS-FACTORIAL HepG2 Assay for human Nuclear Respiratory Factor 1 (NRF1) Orphan Gene (AID 2282987; active = hit-call score of the fitted dose curve at least 0.9, where 1 is the maximum; inactive = score below 0.9). The settings on record: HepG2 NRF1 cis-element reporter, Attagene multiplex; actives raise or lower the signal. Summed up: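 Using DMSO as baseline, gain- or loss-of-signal was fitted for reporter mRNA levels in HepG2 cells transiently transfected with cis-regulated reporter units. Samples were taken 24 h after dosing and read by RT-PCR with capillary electrophoresis.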

In test [8] the target is Steroid hormone receptor ERR1 (Homo sapiens) (UniProt P11474). The test can be described thus: ATG_ERRa_TRANS: Attagene TRANS-FACTORIAL HepG2 Assay for human Estrogen-Related Receptor alpha (ERRa) (AID 2282971). To be noted: HepG2 Attagene TRANS reporter, ERRa transactivation. Summed up: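 Signal gain relative to DMSO for an ERRa-Gal4 chimeric receptor, read as reporter mRNA by RT-PCR/capillary electrophoresis. Human HepG2 liver cells, transient multiplex reporter transfection, 24 h chemical exposure.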

A short description of test [9]: ATG_GAL4_TRANS: Attagene TRANS-FACTORIAL HepG2 Assay for GAL4 (Internal Marker) (AID 2282976). To be noted: HepG2 Attagene TRANS GAL4 internal marker reporter. Summed up:
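Liver HepG2 line bearing multiplexed GAL4-UAS reporter constructs; 24 h chemical treatment. Transcripts were quantified as fluorescent fragments on capillary electrophoresis after RT-PCR and HpaI cut, with activity fitted upward from DMSO.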

For test [10], the target named is Glucocorticoid receptor (Homo sapiens) (UniProt P04150). The test can be described thus: ATG_GR_TRANS: Attagene TRANS-FACTORIAL HepG2 Assay for human Glucocorticoid Receptor (GR) (AID 2282978).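 Note: activators score as hits since higher reporter transcript over DMSO is fitted.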 The settings on record: HepG2 Attagene TRANS GR reporter, mRNA transcription. Summed up: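 Exogenous NR-GAL4 fusion activity was assessed through induced GAL4-UAS reporter transcripts in transfected human HepG2 cells, quantified after 24 h by RT-PCR and fluorescent capillary electrophoresis with DMSO as baseline.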

Test [11] has as its target Hepatocyte nuclear factor 4-alpha (Homo sapiens) (UniProt P41235). The test can be described thus: ATG_HNF4a_TRANS: Attagene TRANS-FACTORIAL HepG2 Assay for human Hepatocyte Nuclear Factor 4 alpha (HNF4a) (AID 2282982). To be noted: HepG2 HNF4a transactivation reporter, mRNA readout. Summed up: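 HepG2 cells transiently transfected with multiplexed GAL4-UAS reporter units responsive to chimeric NR-GAL4 proteins; compound exposure 24 h. Reporter mRNA quantified by RT-PCR, 6-FAM labelling, HpaI digestion and capillary electrophoresis; gain of signal versus DMSO baseline.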

Test [12] deals with Nuclear receptor subfamily 4 group A member 2 (Homo sapiens) (UniProt P43354). Briefly: ATG_NURR1_TRANS: Attagene TRANS-FACTORIAL HepG2 Assay for human Nuclear Receptor Related Protein 1 (NURR1) (AID 2282985). The settings on record: HepG2 Attagene TRANS reporter, mRNA readout. Summed up:
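HepG2 cells transiently transfected with GAL4-UAS reporter units and chimeric NR-Gal4 constructs; chemical exposure 24 h. Reporter mRNA quantified by RT-PCR, fluorescent labelling and capillary electrophoresis; gain of signal fitted relative to DMSO baseline.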

In test [13] the target is Estrogen receptor (Homo sapiens) (UniProt P03372). The test can be described thus: ATG_ERa_TRANS: Attagene TRANS-FACTORIAL HepG2 Assay for human Estrogen Receptor alpha (ERa) (AID 2282970). To be noted: HepG2 Attagene TRANS ERa GAL4 reporter, mRNA. Summed up:
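Multiplexed cell-based reporter format in HepG2: chimeric ERa-Gal4 protein drives GAL4-UAS reporter transcription. Fluorescent reporter mRNA quantified by capillary electrophoresis 24 hours after dosing; endpoint fitted as signal gain against DMSO.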

Test [14] is described as follows: ATG_M_19_TRANS: Attagene TRANS-FACTORIAL HepG2 Assay for M19 Transcription Factor (Internal Marker) (AID 2282974). The settings on record: HepG2 Attagene TRANS-FACTORIAL M19 internal marker reporter. Summed up:
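Using RT-PCR and capillary electrophoresis, reporter mRNA from transiently transfected human HepG2 cells was quantified following 24 h exposure; activity was fitted in the positive direction against DMSO.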

The nature of test [15]: ATG_M_32_TRANS: Attagene TRANS-FACTORIAL HepG2 Assay for M32 Transcription Factor (Internal Marker) (AID 2282984).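 Note: transcript level of a background control reporter unit measured by RT-PCR and capillary electrophoresis.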 To be noted: HepG2 Attagene TRANS M32 internal marker reporter. Summed up:
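HepG2 cells transiently transfected with multiple GAL4-UAS reporter transcription units, dosed for 24 hours; reporter mRNA quantified by RT-PCR, 6-FAM primer extension, HpaI digestion and capillary electrophoresis. Gain-of-signal fitted versus DMSO baseline; internal background-control marker.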

In test [16] the target is Estrogen-related receptor gamma (Homo sapiens) (UniProt P62508). Briefly: ATG_ERRg_TRANS: Attagene TRANS-FACTORIAL HepG2 Assay for human Estrogen-Related Receptor gamma (ERRg) (AID 2282977).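 Note: hits increase reporter signal over DMSO so potencies reflect activators.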 To be noted: HepG2 Attagene TRANS reporter, ERRg transactivation. Summed up:
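HepG2 cells transiently transfected with multiplexed GAL4-UAS reporter units and chimeric NR-Gal4 constructs were exposed to test chemicals for 24 h. Reporter mRNA was measured by RT-PCR, 6-FAM primer extension, HpaI digestion and capillary electrophoresis; gain-of-signal versus DMSO.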

Test [17] addresses Bile acid receptor (Homo sapiens) (UniProt Q96RI1). The test can be described thus: ATG_FXR_TRANS: Attagene TRANS-FACTORIAL HepG2 Assay for Farnesoid X Receptor (FXR) (AID 2282979).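 Note: hits raise reporter mRNA above DMSO so AC50 marks FXR activation.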 The settings on record: HepG2 Attagene TRANS FXR-GAL4 reporter transcription. Summed up: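 After 24 h chemical treatment of transfected HepG2 cells, GAL4-UAS reporter transcripts driven by an exogenous FXR-GAL4 fusion were measured by RT-PCR and capillary electrophoresis. Increases over DMSO were fitted.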

Test [18] deals with Oxysterols receptor LXR-alpha (Homo sapiens) (UniProt Q13133). The test can be described thus: ATG_LXRa_TRANS: Attagene TRANS-FACTORIAL HepG2 Assay for human Liver X Receptor alpha (LXRa) (AID 2282980). The settings on record: HepG2 Attagene TRANS reporter, LXRa transactivation. Summed up:
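In this multiplexed TRANS system, compounds act on HepG2 cells carrying GAL4-UAS reporter units and a receptor-GAL4 fusion for 24 h. Induced reporter RNA is amplified, fluorescently labelled and sized by capillary electrophoresis, with DMSO as baseline.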

Chain of Hepatocyte nuclear factor 4-alpha (Homo sapiens) (P41235 whole entry, looked up, the tested form may be a part): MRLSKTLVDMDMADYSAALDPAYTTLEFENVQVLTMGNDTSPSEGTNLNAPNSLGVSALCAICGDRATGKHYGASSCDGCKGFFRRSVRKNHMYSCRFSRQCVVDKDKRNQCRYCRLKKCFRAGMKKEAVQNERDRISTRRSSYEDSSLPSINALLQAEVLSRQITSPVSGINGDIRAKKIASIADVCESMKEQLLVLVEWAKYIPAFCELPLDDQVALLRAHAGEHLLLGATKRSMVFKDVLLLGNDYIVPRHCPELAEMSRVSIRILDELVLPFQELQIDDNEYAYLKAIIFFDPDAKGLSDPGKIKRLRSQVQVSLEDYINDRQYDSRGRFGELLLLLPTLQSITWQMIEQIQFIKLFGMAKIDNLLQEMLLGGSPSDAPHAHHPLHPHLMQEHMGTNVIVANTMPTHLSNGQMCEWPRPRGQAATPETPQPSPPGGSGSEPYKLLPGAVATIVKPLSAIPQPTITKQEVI
Chain of X-box-binding protein 1 (Homo sapiens) (P17861 whole entry, looked up, the tested form may be a part): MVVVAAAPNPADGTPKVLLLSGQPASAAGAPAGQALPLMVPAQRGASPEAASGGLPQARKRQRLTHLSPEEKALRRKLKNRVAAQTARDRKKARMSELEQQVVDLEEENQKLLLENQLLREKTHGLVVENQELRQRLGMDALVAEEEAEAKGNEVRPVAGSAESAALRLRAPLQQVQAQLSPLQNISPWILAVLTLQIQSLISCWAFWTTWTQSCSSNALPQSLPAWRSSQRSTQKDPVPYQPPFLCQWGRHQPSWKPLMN
Chain of Nuclear respiratory factor 1 (Homo sapiens) (Q16656 whole entry, looked up): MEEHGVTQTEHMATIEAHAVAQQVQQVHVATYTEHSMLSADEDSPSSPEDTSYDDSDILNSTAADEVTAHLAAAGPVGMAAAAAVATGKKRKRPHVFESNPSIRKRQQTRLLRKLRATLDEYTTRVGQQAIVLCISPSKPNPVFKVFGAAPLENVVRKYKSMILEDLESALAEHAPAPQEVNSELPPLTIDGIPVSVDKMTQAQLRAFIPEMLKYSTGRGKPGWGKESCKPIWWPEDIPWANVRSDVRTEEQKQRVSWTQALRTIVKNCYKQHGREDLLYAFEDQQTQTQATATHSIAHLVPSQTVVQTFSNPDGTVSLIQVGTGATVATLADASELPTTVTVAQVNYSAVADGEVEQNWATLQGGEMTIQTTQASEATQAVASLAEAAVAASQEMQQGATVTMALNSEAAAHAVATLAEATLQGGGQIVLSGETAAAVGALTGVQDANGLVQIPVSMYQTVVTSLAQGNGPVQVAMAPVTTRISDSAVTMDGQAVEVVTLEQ
Chain of Steroid hormone receptor ERR1 (Homo sapiens) (P11474 whole entry, looked up, the tested form may be a part): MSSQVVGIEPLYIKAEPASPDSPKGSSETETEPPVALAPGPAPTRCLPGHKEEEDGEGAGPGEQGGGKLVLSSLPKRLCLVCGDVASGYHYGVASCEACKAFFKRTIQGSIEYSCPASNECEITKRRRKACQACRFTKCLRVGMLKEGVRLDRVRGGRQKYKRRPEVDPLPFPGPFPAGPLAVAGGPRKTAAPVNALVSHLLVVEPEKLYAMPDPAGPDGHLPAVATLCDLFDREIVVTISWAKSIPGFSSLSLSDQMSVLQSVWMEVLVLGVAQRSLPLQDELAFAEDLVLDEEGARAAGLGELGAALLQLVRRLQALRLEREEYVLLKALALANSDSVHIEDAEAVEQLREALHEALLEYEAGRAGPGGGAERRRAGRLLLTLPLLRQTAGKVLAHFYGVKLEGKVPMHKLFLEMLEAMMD
Chain of Transcriptional activator Myb (Homo sapiens) (P10242 whole entry, looked up): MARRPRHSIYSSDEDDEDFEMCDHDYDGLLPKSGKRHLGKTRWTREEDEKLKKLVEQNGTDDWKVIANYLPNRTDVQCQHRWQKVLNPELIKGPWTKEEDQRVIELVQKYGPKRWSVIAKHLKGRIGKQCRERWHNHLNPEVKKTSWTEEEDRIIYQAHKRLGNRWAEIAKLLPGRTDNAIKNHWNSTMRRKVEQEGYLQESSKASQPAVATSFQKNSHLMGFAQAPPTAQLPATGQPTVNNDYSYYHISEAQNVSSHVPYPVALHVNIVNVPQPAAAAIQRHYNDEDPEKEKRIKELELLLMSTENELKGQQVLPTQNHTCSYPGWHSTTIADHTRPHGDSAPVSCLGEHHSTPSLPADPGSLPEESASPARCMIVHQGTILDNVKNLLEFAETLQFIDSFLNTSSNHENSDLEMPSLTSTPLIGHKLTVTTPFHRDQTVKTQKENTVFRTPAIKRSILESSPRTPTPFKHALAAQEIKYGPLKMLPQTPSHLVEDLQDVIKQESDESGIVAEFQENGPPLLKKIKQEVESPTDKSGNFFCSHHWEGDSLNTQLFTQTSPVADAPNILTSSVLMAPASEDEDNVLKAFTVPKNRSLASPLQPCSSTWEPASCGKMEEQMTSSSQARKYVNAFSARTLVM
Chain of Oxysterols receptor LXR-beta (Homo sapiens) (P55055 whole entry, looked up, the tested form may be a part): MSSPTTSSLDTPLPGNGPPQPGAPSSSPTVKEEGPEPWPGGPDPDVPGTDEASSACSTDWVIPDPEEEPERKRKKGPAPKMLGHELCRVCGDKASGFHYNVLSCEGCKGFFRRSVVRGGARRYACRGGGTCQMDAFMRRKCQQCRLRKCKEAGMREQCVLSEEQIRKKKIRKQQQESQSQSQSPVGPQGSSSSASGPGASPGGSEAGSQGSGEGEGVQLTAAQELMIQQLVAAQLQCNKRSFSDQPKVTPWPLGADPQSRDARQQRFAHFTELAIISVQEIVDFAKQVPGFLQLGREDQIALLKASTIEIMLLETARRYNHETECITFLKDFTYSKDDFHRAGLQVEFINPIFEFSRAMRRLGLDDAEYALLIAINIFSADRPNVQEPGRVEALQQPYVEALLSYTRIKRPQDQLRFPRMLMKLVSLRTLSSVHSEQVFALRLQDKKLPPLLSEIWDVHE
Chain of Nuclear receptor subfamily 4 group A member 2 (Homo sapiens) (P43354 whole entry, looked up, the tested form may be a part): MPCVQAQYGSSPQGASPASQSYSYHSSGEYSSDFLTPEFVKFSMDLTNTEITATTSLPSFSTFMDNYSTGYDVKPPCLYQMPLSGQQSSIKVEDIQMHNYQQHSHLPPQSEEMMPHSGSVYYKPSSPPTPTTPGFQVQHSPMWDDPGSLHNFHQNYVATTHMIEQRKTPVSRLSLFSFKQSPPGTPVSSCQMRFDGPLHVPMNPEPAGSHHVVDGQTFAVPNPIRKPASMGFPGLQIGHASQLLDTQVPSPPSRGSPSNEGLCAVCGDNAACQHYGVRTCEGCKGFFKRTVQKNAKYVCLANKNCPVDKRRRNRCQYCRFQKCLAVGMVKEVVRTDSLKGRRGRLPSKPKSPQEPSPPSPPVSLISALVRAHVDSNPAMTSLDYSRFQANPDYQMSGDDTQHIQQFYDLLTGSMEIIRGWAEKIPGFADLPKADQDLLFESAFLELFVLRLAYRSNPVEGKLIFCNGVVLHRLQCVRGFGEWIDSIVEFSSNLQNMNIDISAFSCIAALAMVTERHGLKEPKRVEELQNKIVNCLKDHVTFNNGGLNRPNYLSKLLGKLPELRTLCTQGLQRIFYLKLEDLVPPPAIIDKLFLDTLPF
Chain of Estrogen receptor (Homo sapiens) (P03372 whole entry, looked up, the tested form may be a part): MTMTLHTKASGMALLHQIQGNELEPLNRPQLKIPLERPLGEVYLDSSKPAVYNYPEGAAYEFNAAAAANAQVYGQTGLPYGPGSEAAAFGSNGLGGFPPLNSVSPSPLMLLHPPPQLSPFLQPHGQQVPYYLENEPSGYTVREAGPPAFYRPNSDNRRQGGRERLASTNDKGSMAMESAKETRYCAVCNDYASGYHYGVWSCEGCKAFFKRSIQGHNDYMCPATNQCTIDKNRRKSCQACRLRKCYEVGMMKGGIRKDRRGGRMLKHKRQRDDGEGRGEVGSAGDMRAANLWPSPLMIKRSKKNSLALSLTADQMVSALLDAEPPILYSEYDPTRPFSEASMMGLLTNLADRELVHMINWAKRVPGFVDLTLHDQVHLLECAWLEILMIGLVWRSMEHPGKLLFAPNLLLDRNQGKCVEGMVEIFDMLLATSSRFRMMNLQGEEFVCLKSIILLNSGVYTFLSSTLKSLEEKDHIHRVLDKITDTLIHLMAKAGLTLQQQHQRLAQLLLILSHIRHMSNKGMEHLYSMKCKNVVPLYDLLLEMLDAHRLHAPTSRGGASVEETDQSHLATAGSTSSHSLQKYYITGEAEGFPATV
Chain of Oxysterols receptor LXR-alpha (Homo sapiens) (Q13133 whole entry, looked up, the tested form may be a part): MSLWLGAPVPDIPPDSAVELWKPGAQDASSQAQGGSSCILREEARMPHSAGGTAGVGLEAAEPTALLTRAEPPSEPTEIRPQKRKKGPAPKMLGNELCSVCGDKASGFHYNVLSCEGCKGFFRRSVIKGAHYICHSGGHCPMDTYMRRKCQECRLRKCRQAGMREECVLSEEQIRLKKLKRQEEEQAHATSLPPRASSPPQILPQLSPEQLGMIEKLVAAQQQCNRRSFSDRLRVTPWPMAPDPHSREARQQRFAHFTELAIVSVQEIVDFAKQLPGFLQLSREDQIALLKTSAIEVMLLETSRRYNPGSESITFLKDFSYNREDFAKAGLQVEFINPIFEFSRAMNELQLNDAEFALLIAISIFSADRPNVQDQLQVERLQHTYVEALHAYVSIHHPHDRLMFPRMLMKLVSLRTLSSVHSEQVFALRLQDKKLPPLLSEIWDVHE
Chain of Estrogen-related receptor gamma (Homo sapiens) (P62508 whole entry, looked up, the tested form may be a part): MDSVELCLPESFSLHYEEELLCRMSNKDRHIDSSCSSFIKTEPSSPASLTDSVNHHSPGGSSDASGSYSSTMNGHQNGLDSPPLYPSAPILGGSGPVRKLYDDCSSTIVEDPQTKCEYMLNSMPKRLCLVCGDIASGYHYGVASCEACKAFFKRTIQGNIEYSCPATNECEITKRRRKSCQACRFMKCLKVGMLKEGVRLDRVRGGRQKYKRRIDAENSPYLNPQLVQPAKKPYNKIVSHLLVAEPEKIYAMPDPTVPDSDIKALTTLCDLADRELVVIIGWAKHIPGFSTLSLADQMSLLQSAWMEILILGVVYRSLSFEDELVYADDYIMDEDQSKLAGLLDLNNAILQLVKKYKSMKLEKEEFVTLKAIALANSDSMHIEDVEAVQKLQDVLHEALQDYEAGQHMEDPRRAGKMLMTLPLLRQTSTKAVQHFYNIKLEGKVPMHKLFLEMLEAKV

With `COc1ccc(NC(C)=O)cc1N`, the result in test [1], in test [2], in [3], in test [4], in test [5] and in test [6] was inactive. For the same compound, the call in test [7] was inactive.

As to `SCCc1cnccn1`, the AC50 (as a rule, the midpoint of the concentration-response curve, whichever way the signal moves) in test [1] is 100 µM (active). Moreover, the outcome in test [2], in test [8], in [3], in test [9], in test [10] and in test [11] was inactive. Moreover, the result in test [5], in [12], in [6] and in test [7] was inactive.

On to `O=C1CC2CC1C1CCCC21` (configuration not stated), for which the call in test [1], in test [2], in test [13], in test [8], in [3] and in [14] was inactive. For the same compound, the outcome in test [9], in test [10], in [15], in [6] and in test [7] was inactive.

`CCN(CCC#N)c1ccc(N=Nc2c(Cl)cc([N+](=O)[O-])cc2Cl)cc1`: the compound was classed as inactive in [1], in test [2], in [3], in [16], in [10] and in test [17]. The call in [18], in [4], in test [11], in test [5], in test [12] and in [6] was inactive. Also, the result in [7] was inactive. Further, the AC50 in [13] was 4.92 µM (active).

For the compound `COC(=O)c1ccccc1OC`, the compound was called inactive in [1], in test [2], in test [8], in test [17], in [5] and in [7].

On to `OC1CCCCCCCCCCC1`, for which the outcome in [1], in [2], in [3], in [5] and in test [6] was inactive. In addition, the AC50 in test [13] was 10.6 µM (active).

Take `O=C(C=Cc1ccccc1)OCc1ccccc1`: the result in test [1], in test [2], in test [13], in test [3], in test [11] and in [5] was inactive. For the same compound, the outcome in test [15], in [12], in test [6] and in test [7] was inactive.

In the case of `CCCCCCCC[N+](C)(CCCCCCCC)CCCCCCCC`, the call in [1], in test [2], in [3], in [14], in test [10] and in test [18] was inactive. The outcome in [11], in test [15], in [6] and in test [7] was inactive.

Regarding `C[C@]12CCC(=O)C=C1CC[C@@H]1[C@@H]2C(=O)C[C@@]2(C)[C@H]1CC[C@]2(O)C(=O)CO`, the result in test [1], in test [2], in test [13], in test [3], in [9] and in test [10] was inactive. The compound was called inactive in test [18], in test [4], in test [11], in [5], in test [6] and in test [7].

Turning to `O=c1[nH]c(=O)c2[nH]c(=O)[nH]c2[nH]1`, the compound was classed as inactive in [1], in test [2], in [13], in [3], in [10] and in test [5]. Also, the outcome in test [12] and in test [6] was inactive.

With `O=C(Nc1ccccc1)c1ccccc1O`, the compound was called inactive in [1], in test [2], in test [8], in test [16], in [18] and in [4]. Moreover, the outcome in test [11], in test [5], in test [12], in [6] and in test [7] was inactive. Further, the AC50 in [13] is 27.2 µM (active).

Take `CC(=O)OC1C2(C)CCC(C2)C1(C)C` (configuration not stated): the call in test [1], in test [2], in [16], in test [10], in test [18] and in [4] was inactive. For the same compound, the compound was classed as inactive in [11], in test [5], in test [6] and in test [7].
